Test results taken from PubChem BioAssay (EPA / NIEHS).
Calls of active or inactive are those of the source. The calls were made as follows: active = hit-call score of the fitted dose curve at least 0.9, where 1 is the maximum; inactive = score below 0.9.

Tests used:
[1] = ATG_CMV_CIS: Attagene CIS-FACTORIAL HepG2 Assay for human CMV (Internal Marker) (AID 2282928); settings: HepG2 CMV promoter reporter, transcription factor profiling; actives raise or lower the signal;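 also: endpoint acts as a background internal control marker rather than a target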
Summary of the method: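 Reporter transcripts from transfected HepG2 cells are isolated after 24 h of chemical dosing, reverse-transcribed and amplified. Fragments labeled with 6-FAM are cut with HpaI and quantified by capillary electrophoresis; DMSO defines baseline.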

[2] = ATG_ISRE_CIS: Attagene CIS-FACTORIAL HepG2 Assay for human Interferon Regulatory Factor 1 (IRF1) binding to an Interferon-Stimulated Response Element (ISRE) (AID 2282948); settings: HepG2 ISRE cis-reporter (Attagene), mRNA transcription readout; actives raise or lower the signal
Summary of the method: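 Uses HepG2 liver cells transfected with cis-regulated reporters and measures mRNA 24 h post-dosing through RT-PCR, primer-extension labelling and capillary electrophoresis, with DMSO as negative control.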

[3] = ATG_M_32_CIS: Attagene CIS-FACTORIAL HepG2 Assay for M32 Transcription Factor (Internal Marker) (AID 2282949); settings: HepG2 Attagene cis-factorial M32 reporter, mRNA; actives raise or lower the signal;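 also: background control marker of the multiplexed CIS panel rather than a real target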
Summary of the method: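 Transient MRTU transfection of HepG2; 24 h compound treatment; TriZol RNA, oligo(dT) RT, reporter PCR, 6-FAM primer extension, HpaI cut, CE. Gain/loss of signal vs DMSO.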

[4] = biological target: Hepatocyte nuclear factor 6 (Homo sapiens) (UniProt Q9UBC0); experiment: ATG_HNF6_CIS: Attagene CIS-FACTORIAL HepG2 Assay for human Hepatocyte Nuclear Factor 6 (HNF6) (AID 2282952); settings: HepG2 Attagene cis-factorial HNF6 reporter transcription; actives raise or lower the signal
Summary of the method: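 Activity values derive from bidirectional fitting against DMSO of reporter mRNA levels, measured by capillary electrophoresis of labelled RT-PCR products from HepG2 cells exposed 24 h.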

[5] = biological target: Heat shock factor protein 1 (Homo sapiens) (UniProt Q00613); experiment: ATG_HSE_CIS: Attagene CIS-FACTORIAL HepG2 Assay for human Heat Shock Transcription Factor 1 (HSE) (AID 2282953); settings: HepG2 HSE cis-reporter, Attagene RNA transcription; actives raise or lower the signal
Summary of the method: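 HepG2 cells transiently transfected with multiple reporter transcription units under cis-regulatory promoter control, measuring endogenous transcription factor activity. After 24 h chemical exposure, reporter mRNA quantified by RT-PCR, fluorescent labelling, HpaI digestion and capillary electrophoresis; bidirectional fit versus DMSO.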

[6] = ATG_RORE_CIS: Attagene CIS-FACTORIAL HepG2 Assay for human RAR-related Orphan Receptor Element (RORE) (AID 2282959); settings: HepG2 Attagene cis-factorial RORE reporter, mRNA; actives raise or lower the signal
Summary of the method: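 Transfect HepG2 with MRTUs; treat 24 h; extract RNA; RT with oligo(dT); PCR with reporter-specific primers; 6-FAM primer extension; HpaI digest 2 h at 37 C; capillary electrophoresis. Fit vs DMSO, bidirectional.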

[7] = biological target: Signal transducer and activator of transcription 3 (Homo sapiens) (UniProt P40763); experiment: ATG_STAT3_CIS: Attagene CIS-FACTORIAL HepG2 Assay for human Signal Transducer and Activator of Transcription 3 (STAT3) (AID 2282963); settings: HepG2, Attagene cis-factorial STAT3 reporter transcription; actives raise or lower the signal
Summary of the method: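 Cis-factorial format: endogenous transcription factors in HepG2 drive transfected reporter units. After 24 h treatment, reporter RNA was reverse-transcribed, amplified, FAM-labelled and HpaI-digested before CE analysis; activity scored in both directions against DMSO.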

[8] = ATG_TA_CIS: Attagene CIS-FACTORIAL HepG2 Assay for human TA Basal Promoter (AID 2282964); settings: HepG2 Attagene CIS-factorial TA basal promoter reporter; actives raise or lower the signal
Summary of the method: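 HepG2 cells transiently transfected with multiplexed cis-promoter reporter units, dosed 24 h. Reporter mRNA measured by RT-PCR, 6-FAM labelling, HpaI digestion and capillary electrophoresis; bidirectional fit versus DMSO baseline, serving as background control.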

[9] = ATG_TCF_b_cat_CIS: Attagene CIS-FACTORIAL HepG2 Assay for human T-Cell-Factor with beta-catenin (TCF/b-cat) (AID 2282965); settings: HepG2 TCF/beta-catenin cis-reporter transcription, actives raise or lower the signal
Summary of the method: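 Measured: reporter mRNA in HepG2 transiently transfected with cis-promoter reporter units, 24 h after chemical addition. Fitting was bidirectional, DMSO as negative control.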

[10] = ATG_TAL_CIS: Attagene CIS-FACTORIAL HepG2 Assay for human TAL Basal Promoter (AID 2282966); settings: HepG2 Attagene cis-factorial TAL promoter reporter; actives raise or lower the signal;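 also: background control endpoint measuring basal TAL promoter reporter mRNA not a specific factor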
Summary of the method: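 Transiently transfected HepG2 (cis-regulated reporter units), 24 h treatment, mRNA read by fluorescent CE after RT-PCR; bidirectional fit, DMSO baseline.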

[11] = ATG_TGFb_CIS: Attagene CIS-FACTORIAL HepG2 Assay for human Transforming Growth Factor (TGF) (AID 2282967); settings: HepG2 Attagene CIS TGFb reporter, mRNA transcription; actives raise or lower the signal
Summary of the method: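 HepG2 cells transiently transfected with cis-promoter-driven multiplexed reporter units; 24 h compound exposure. Reporter mRNA measured by RT-PCR, 6-FAM labeling, HpaI digestion and capillary electrophoresis; bidirectional fit versus DMSO baseline.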

[12] = biological target: X-box-binding protein 1 (Homo sapiens) (UniProt P17861); experiment: ATG_Xbp1_CIS: Attagene CIS-FACTORIAL HepG2 Assay for human X-box Binding Protein 1 (XBP1) (AID 2282972); settings: HepG2 XBP1 cis-element reporter, Attagene multiplex; actives raise or lower the signal
Summary of the method: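 Changes in reporter transcript abundance, read by RT-PCR and capillary electrophoresis, reflect endogenous transcription factor activity. Transfected HepG2 cells received compound for 24 hours; DMSO defined baseline for bidirectional analysis.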

[13] = biological target: Transcriptional activator Myb (Homo sapiens) (UniProt P10242); experiment: ATG_Myb_CIS: Attagene CIS-FACTORIAL HepG2 Assay for human Myeloblastosis (Myb) Proto-Oncogene Transcription Factor (AID 2282986); settings: HepG2 Attagene CIS-FACTORIAL Myb reporter transcription; actives raise or lower the signal
Summary of the method: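 Using HepG2 liver cells bearing transiently transfected cis-promoter reporter constructs, the assay measures induction or loss of reporter mRNA after 24 hours of dosing. Detection used fluorescently labeled RT-PCR products separated by capillary electrophoresis.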

[14] = biological target: Nuclear respiratory factor 1 (Homo sapiens) (UniProt Q16656); experiment: ATG_NRF1_CIS: Attagene CIS-FACTORIAL HepG2 Assay for human Nuclear Respiratory Factor 1 (NRF1) Orphan Gene (AID 2282987); settings: HepG2 NRF1 cis-element reporter, Attagene multiplex; actives raise or lower the signal
Summary of the method: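 Reporter mRNA induction or loss in HepG2 cells after 24 h dosing; cis-regulated reporter constructs report endogenous transcription-factor activity. Quantified by RT-PCR/capillary electrophoresis fluorescence, DMSO-referenced.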

[15] = biological target: Myc proto-oncogene protein (Homo sapiens) (UniProt P01106); experiment: ATG_Myc_CIS: Attagene CIS-FACTORIAL HepG2 Assay for human Myelocytomatosis (Myc) Proto-Oncogene Transcription Factor (AID 2282990); settings: HepG2, Attagene cis-reporter transcription factor activity; actives raise or lower the signal
Summary of the method: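 Cells of the HepG2 human liver line bear multiple cis-driven reporter transcription units. Reporter mRNA after 24 h exposure is reverse-transcribed, amplified, labelled and resolved by capillary electrophoresis, with gain- or loss-of-signal fitting relative to DMSO.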

[16] = ATG_NF_kB_CIS: Attagene CIS-FACTORIAL HepG2 Assay for human Nuclear Factor Kappa B (NF-kB) (AID 2282991); settings: HepG2 Attagene cis-factorial NF-kB reporter mRNA; actives raise or lower the signal
Summary of the method: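 DMSO served as negative control and baseline for bidirectional curve fitting. Transiently transfected HepG2 cells were dosed for 24 h, then reporter transcripts were measured by RT-PCR with capillary electrophoresis detection.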

[17] = ATG_NRF2_ARE_CIS: Attagene CIS-FACTORIAL HepG2 Assay for human Nuclear Factor Erythroid 2 Related Factor 2 (NFR2) response to Antioxidant Response Elements (ARE) (AID 2282992); settings: HepG2 Attagene ARE/NRF2 reporter, transcription factor activity; actives raise or lower the signal
Summary of the method: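 Using transiently transfected HepG2 cells exposed for 24 h, reporter mRNA levels were determined by RT-PCR with fluorescent primer extension and capillary electrophoresis, analysed for gain or loss of signal against DMSO.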

[18] = ATG_Oct_MLP_CIS: Attagene CIS-FACTORIAL HepG2 Assay for human Octamer-Binding Transcription Factor (Oct) (AID 2282993); settings: HepG2 Attagene cis-factorial Oct reporter, mRNA; actives raise or lower the signal
Summary of the method: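 HepG2 cells transiently transfected with cis-promoter-driven multiplexed reporter transcription units, dosed for 24 h. Reporter mRNA quantified by RT-PCR, fluorescent labelling, HpaI digestion and capillary electrophoresis; bidirectional fits versus DMSO baseline.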

[19] = biological target: Cellular tumor antigen p53 (Homo sapiens) (UniProt P04637); experiment: ATG_p53_CIS: Attagene CIS-FACTORIAL HepG2 Assay for human p53 Transcription Factor (AID 2282994); settings: HepG2 p53 cis-element reporter, Attagene mRNA; actives raise or lower the signal
Summary of the method: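 In HepG2 cells, reporter transcription units under cis-regulatory promoters were transiently introduced. Following 24 h treatment, RNA was processed to labelled, digested cDNA fragments read by capillary electrophoresis; fitting was bidirectional versus DMSO.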

[20] = ATG_VDRE_CIS: Attagene CIS-FACTORIAL HepG2 Assay for human Vitamin D Receptor Element (VDRE) (AID 2282968); settings: HepG2 VDRE cis-reporter transcription, actives raise or lower the signal
Summary of the method: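 Measures endogenous factor activity through cis-element-driven reporter transcripts in transiently transfected HepG2. Cells are treated 24 h; reporter mRNA is quantified by RT-PCR and capillary electrophoresis; fitting is bidirectional.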

Measured: outcome

Sequence of Nuclear respiratory factor 1 (Homo sapiens) (Q16656 whole entry, looked up): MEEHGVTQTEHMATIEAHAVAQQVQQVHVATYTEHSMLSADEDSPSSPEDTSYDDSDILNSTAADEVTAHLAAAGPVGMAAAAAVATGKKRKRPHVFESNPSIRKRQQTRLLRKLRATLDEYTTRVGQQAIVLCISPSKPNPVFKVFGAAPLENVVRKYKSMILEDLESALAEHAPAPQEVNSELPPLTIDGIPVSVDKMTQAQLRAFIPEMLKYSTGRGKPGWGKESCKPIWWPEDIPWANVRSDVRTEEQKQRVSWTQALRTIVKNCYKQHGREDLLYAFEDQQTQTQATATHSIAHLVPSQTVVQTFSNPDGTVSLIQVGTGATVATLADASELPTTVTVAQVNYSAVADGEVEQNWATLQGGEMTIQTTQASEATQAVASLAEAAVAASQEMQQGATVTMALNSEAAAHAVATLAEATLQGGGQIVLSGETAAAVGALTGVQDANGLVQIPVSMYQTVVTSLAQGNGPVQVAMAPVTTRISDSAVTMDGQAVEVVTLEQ
Sequence of Signal transducer and activator of transcription 3 (Homo sapiens) (P40763 whole entry, looked up): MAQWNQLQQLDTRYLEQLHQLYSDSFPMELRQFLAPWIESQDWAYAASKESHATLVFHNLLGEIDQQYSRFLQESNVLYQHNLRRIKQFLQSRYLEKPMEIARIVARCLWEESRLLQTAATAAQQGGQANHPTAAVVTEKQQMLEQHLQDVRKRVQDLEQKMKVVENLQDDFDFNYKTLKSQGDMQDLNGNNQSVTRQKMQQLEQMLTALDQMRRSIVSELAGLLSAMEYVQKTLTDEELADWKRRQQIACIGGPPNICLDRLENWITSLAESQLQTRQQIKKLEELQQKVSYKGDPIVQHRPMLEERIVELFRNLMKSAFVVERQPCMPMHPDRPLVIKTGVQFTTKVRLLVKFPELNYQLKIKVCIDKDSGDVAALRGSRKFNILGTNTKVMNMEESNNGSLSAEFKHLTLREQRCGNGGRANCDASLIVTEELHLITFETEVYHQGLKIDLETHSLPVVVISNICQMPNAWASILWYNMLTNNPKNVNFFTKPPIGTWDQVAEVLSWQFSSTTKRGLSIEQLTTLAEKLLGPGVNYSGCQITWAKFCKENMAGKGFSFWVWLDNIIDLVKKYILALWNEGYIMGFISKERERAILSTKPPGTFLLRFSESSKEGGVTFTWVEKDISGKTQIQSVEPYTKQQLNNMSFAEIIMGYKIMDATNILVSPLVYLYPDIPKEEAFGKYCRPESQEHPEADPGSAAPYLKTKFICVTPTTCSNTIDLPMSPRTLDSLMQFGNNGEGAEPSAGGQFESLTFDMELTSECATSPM
Sequence of Cellular tumor antigen p53 (Homo sapiens) (P04637 whole entry, looked up, the tested form may be a part): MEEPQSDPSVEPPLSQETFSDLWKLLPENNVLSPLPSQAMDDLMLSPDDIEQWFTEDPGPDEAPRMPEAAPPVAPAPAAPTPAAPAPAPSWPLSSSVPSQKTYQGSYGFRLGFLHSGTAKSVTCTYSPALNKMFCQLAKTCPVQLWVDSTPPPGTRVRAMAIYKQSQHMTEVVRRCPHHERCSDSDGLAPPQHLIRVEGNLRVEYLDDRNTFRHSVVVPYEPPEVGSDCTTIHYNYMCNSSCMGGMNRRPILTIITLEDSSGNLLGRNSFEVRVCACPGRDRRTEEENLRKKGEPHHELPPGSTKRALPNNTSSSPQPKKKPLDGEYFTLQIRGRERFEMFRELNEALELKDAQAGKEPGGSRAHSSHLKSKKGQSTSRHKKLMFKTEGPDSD
Sequence of Hepatocyte nuclear factor 6 (Homo sapiens) (Q9UBC0 whole entry, looked up): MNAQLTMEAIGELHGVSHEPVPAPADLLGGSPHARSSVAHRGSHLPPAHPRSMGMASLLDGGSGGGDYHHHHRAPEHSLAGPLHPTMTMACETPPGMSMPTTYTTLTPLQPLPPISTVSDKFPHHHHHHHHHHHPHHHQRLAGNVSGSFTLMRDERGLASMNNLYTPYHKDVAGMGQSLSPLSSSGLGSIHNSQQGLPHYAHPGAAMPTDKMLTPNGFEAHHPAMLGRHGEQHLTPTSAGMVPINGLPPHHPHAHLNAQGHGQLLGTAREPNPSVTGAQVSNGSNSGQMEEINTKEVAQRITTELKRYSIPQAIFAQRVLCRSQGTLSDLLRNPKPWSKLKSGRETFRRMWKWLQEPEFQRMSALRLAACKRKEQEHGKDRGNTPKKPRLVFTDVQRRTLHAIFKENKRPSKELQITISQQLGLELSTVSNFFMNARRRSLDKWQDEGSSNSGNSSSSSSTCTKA
Sequence of Myc proto-oncogene protein (Homo sapiens) (P01106 whole entry, looked up): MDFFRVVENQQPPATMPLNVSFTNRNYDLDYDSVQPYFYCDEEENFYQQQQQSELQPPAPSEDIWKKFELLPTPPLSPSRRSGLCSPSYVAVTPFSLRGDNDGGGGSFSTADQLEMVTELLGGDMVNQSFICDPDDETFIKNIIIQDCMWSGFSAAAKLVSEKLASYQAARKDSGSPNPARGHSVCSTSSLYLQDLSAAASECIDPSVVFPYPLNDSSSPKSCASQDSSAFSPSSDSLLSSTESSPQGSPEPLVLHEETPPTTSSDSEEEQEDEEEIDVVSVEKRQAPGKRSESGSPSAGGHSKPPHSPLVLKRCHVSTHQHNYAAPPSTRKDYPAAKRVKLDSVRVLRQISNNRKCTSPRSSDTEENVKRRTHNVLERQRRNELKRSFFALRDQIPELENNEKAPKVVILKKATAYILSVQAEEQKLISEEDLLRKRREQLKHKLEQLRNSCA
Sequence of Transcriptional activator Myb (Homo sapiens) (P10242 whole entry, looked up): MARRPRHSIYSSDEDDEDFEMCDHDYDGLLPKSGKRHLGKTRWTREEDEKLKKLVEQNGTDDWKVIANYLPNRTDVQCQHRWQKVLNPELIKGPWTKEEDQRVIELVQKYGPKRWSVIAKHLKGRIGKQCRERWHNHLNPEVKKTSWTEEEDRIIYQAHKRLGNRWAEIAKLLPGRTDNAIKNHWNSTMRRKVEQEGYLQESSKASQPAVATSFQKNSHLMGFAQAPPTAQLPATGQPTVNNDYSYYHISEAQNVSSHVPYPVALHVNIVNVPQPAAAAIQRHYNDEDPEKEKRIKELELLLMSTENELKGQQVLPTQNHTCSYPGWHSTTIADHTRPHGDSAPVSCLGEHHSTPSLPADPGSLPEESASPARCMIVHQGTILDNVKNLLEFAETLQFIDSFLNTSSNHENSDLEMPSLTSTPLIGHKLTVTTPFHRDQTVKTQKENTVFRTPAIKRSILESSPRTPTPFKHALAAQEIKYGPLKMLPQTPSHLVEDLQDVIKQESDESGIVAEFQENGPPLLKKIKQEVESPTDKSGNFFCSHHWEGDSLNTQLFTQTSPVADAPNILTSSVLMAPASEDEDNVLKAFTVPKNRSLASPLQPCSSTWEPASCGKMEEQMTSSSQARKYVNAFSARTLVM
Sequence of X-box-binding protein 1 (Homo sapiens) (P17861 whole entry, looked up): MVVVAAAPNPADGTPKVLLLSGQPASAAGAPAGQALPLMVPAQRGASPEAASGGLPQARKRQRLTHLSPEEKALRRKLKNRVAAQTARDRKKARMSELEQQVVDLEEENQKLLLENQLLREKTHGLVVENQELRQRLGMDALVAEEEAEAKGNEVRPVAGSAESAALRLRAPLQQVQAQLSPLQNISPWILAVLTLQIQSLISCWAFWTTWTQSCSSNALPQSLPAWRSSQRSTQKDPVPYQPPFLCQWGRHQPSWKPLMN
Sequence of Heat shock factor protein 1 (Homo sapiens) (Q00613 whole entry, looked up): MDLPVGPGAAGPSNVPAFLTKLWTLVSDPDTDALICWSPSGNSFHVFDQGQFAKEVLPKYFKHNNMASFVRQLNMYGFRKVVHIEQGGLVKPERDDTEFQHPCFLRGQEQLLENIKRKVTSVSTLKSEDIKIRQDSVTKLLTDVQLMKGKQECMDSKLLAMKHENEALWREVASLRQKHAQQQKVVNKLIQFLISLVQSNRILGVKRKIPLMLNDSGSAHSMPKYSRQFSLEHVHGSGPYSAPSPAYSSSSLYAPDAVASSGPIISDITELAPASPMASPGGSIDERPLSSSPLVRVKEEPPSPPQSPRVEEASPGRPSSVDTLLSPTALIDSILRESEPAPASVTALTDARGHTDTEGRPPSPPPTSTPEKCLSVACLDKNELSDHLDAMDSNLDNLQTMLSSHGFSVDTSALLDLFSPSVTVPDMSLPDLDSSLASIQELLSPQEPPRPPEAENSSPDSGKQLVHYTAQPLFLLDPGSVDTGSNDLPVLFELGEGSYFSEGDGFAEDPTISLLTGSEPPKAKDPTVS

C#CC1(O)CCCCC1
not listed: [20]
inactive: all other assays above

CC(O)CN(CC(C)O)CC(C)O (stereo not given)
not listed: [3] | [16] | [20]
inactive: all other assays above

c1ccc2c(c1)CCCC2
inactive: all assays above

CCOP(O)OCC
not listed: [19]
inactive: all other assays above
